The campaign covered roughly 1,200 compounds. About 60 (5%) were called active. About 1% were inconclusive and are not listed.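 Rule for the calls: active = Decreasing signal and fitted IC50 at most twice the top valid tested dose; inconclusive = Bad fit or a level curve showing 30 to 70% inhibition; inactive = the rest.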 A selection follows. Potency and affinity values are given separately.
Target: NAD-dependent protein deacylase sirtuin-5, mitochondrial (Homo sapiens) (UniProt Q9NXA8)
Test: SIRT5 desuccinylase inhibitors, dose response, biochemical, fluorescence imaging, cherry-pick, set 5 (AID 720591);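 note: 0% = median of neutral control wells and -100% = median of positive control wells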
Conditions: Purified SirT5, succinyl-peptide AMC, trypsin-coupled fluorescence; series mostly up to 15 µM; activity change, negative = inhibition: at the top concentration

Sequence of NAD-dependent protein deacylase sirtuin-5, mitochondrial (Homo sapiens) (Q9NXA8 whole entry, looked up): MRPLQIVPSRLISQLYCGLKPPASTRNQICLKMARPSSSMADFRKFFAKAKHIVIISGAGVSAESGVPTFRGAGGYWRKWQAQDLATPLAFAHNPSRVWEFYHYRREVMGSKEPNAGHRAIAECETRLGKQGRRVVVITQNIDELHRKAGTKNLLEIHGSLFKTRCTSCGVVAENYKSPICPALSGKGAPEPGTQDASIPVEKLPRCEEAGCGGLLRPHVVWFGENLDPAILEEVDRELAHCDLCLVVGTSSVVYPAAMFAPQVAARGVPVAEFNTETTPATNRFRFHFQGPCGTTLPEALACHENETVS

Activity change, negative = inhibition, inactive:
Cc1nn(CC(=O)N(C)C)c(=O)c2ccccc12 -8.69%
Cc1ccc(S(=O)(=O)c2nc(Cc3ccccc3)oc2N2CCOCC2)cc1 -13.3%
Cc1ccc(C(C(=O)NC(C)(C)C)N(C(=O)CCC(=O)Nc2ccccn2)c2ccccc2F)cc1 (stereo unspecified) -3.12%
CO/N=C(\C(=O)N[C@@H]1C(=O)N2C(C(=O)O)=C(COC(C)=O)CS[C@H]12)c1csc(N)n1 (stereo in doubt) -15.9%
Cc1ccc(-c2ccc(=O)n(CC(=O)Nc3ccc4c(c3)OCCO4)n2)cc1 16.6%
COc1ccc(N2CCN(C(=O)CN(C)S(=O)(=O)c3cc(C)ccc3OC)CC2)cc1 -6.06%
N[C@@H](CO)c1nnc([C@H](Cc2ccc(O)cc2)NC(=O)C2CCNCC2)o1 -9.88%
O=S(=O)(CCc1ccncc1)c1ccc(Cl)cc1 7.83%
NCC(O)CN(c1ccccc1)c1ccccc1 (stereo unspecified) 0.799%
O=C(c1cccc(F)c1)N1CCCC(C(=O)N2CCCCCC2)C1 (stereo unspecified) 16.1%
O=C(c1cccc(F)c1)N1CCCC(C(=O)N2CCCCC2)C1 (stereo unspecified) -26.3%
CC(=O)Nc1ccc(S(=O)(=O)Nc2ccc(-n3cnnn3)cc2)cc1 -11.7%
O=C(Nc1ccc(F)cc1)C1CC(=O)n2ncnc2N1 (stereo unspecified) -19.7%
C[C@H](CO)N1C[C@H](C)[C@@H](CN(C)Cc2ccccn2)Oc2ncc(Br)cc2C1=O -20.5%
Cc1csc(NC(=O)CSc2sc3c(O)cc(=O)[nH]c3c2C#N)n1 -33.2%
N#Cc1c(SCC(=O)Nc2nccs2)sc2c(O)cc(=O)[nH]c12 -20.5%
CC(=O)N1N=C(N)SC12CCCC2 -1.47%
C[C@H]1CN([C@@H](C)CO)C(=O)c2cc(Br)cnc2O[C@H]1CN(C)C(=O)c1ccccn1 24.1%
CC(C)NC(=O)N(C)C[C@@H]1OCc2cnnn2CCCC(=O)N([C@@H](C)CO)C[C@H]1C 10.8%
C[C@@H]1CN([C@H](C)CO)C(=O)CCCn2nncc2CO[C@H]1CN(C)C(=O)Nc1cccc2ccccc12 11.2%
Cc1ccnc(NS(=O)(=O)c2ccc(NC(=O)Cc3ccc(F)cc3)cc2)n1 18%
Cc1noc(C)c1COc1ccc(C(=O)N2CCN(S(=O)(=O)c3cccc(F)c3)CC2)cc1 -6.62%
COc1ccc(NC(=O)CN(c2ccc(Cl)cc2)S(C)(=O)=O)cc1OC 3.15%
O=C(COC(=O)CC1CC2CCC1C2)NCc1ccccc1 (stereo unspecified) 15.9%
O=C(COC(=O)CC1CC2CCC1C2)Nc1ccc(F)cc1 (stereo unspecified) 6.05%
COc1ccccc1OCCSc1nc2ccccc2n1CC(O)CO (stereo unspecified) -18.9%
COc1cc(C(=O)NCCCc2nc3ccccc3n2Cc2cc(C)ccc2C)cc(OC)c1OC 9.81%
c1ccc(CCc2nc(-c3ccc(-n4cccc4)cc3)no2)cc1 16.5%
Cc1ccc(-c2noc(CN(C)C(=O)c3ccc(Br)o3)n2)cc1 -17.4%
Cc1ccc(CNC(=O)C2CCCN(S(=O)(=O)N3CC(C)CC(C)C3)C2)cc1 (stereo unspecified) -20.4%
O=C(COc1ccccc1)Nc1ncn[nH]1 -8.98%
COc1cc(C)c(CN2CCN(CC(=O)Nc3ccccc3C(=O)NC3CC3)CC2)cc1OC -25.6%
O=C1CCC(C(=O)N2CCCCCC2)CN1Cc1cccc(C(F)(F)F)c1 (stereo unspecified) -29.3%
CCOC(=O)c1c(C)[nH]c(C)c1C(=O)COC(=O)c1cc2ccccc2cc1O 7.04%
CCOC(=O)c1c(C)[nH]c(C)c1C(=O)COC(=O)c1cccc(C)c1O -9.02%
CCOc1ccc(CCNC(=O)Cn2nc(C)c3c(C)n(-c4ccccc4)nc3c2=O)cc1 -21.5%
COC(=O)[C@]12CCCCC=C1N(Cc1cccc3ccccc13)C(=O)[C@H](CC(=O)NCC1CCCCC1)C2 -6.36%
CC1=C(C(=O)N2CCOCC2)CC(CC(=O)NCC2CCCCC2)C(=O)N1CCC1=CCCCC1 (stereo unspecified) 31.4%
NC(=O)c1ccc(NC(=O)CCCc2nc(-c3ccccc3Cl)no2)cc1 -28.1%
Cc1ccc2c(c1)CO[C@@]21O[C@H](CCO)C[C@H](O)[C@H]1O 3.11%
Cc1ccc(NC(=O)C2CCN(C(=O)c3ccco3)CC2)cc1 12%
Cc1cccc(NC(=O)C2CCN(C(=O)c3ccco3)CC2)c1C -16.4%
CC(C)CCN1CCN(Cc2cnc(N3CCCC3)s2)CC1CCO (stereo unspecified) 10.1%
O=C(Cc1cccs1)N1CCN(S(=O)(=O)c2ccc(Cl)c(C(F)(F)F)c2)CC1 -18.7%
C/C(N)=C(/C#N)C(=O)CSc1nnc(Nc2ccccc2)s1 -26.5%
Cc1ccc(OCCSc2nc3ccccc3n2CCC(=O)O)cc1 -29.2%
CCSc1nnc(NC(=O)Cc2ccc(OC)cc2)s1 -29.4%
CCc1ccc(S(=O)(=O)c2ccc(-n3nc(C)cc3N)cc2)cc1 21.2%
c1ccc(CCn2nnc3ccccc32)cc1 16.6%
CCOC(=O)c1c(-c2ccc(C)cc2)csc1NC(=O)CCN1CC(C)OC(C)C1 (stereo unspecified) 10.9%
CC1C(=O)N2CCCc3cc(S(=O)(=O)N4CCCCC4)cc1c32 (stereo unspecified) 10.4%
CCCNC(=O)CC1C(=O)N(Cc2ccccc2)C(C)c2nc3ccccc3n21 (stereo unspecified) -35.5%
CCCCNC(=O)CC1C(=O)N(Cc2ccccc2)C(C)c2nc3ccccc3n21 (stereo unspecified) -23.2%
CCCCCCN1CCN(C2CN(C3CCCCC3)S(=O)(=O)C2)CC1 (stereo unspecified) 24.6%
CCN(c1ccccc1)S(=O)(=O)c1nnc(NC(=O)C(C)(C)C)s1 -1.58%
COc1ccc(C(CNC(=O)c2cccc(S(=O)(=O)N3CCCCC3)c2)N2CCCC2)cc1 (stereo unspecified) -22.6%

Reference: PubChem BioAssay AID720591 (Broad Institute, 2013)
